Here are results for eight molecules from ChEMBL document CHEMBL1961873, “Compounds: GSK PKIS; Assays: Nanosyn kinase panel” (2012).

Assay [1] deals with T1, Tyrosine-protein kinase receptor TYRO3 (Homo sapiens) (UniProt Q06418).
T1 sequence (whole entry): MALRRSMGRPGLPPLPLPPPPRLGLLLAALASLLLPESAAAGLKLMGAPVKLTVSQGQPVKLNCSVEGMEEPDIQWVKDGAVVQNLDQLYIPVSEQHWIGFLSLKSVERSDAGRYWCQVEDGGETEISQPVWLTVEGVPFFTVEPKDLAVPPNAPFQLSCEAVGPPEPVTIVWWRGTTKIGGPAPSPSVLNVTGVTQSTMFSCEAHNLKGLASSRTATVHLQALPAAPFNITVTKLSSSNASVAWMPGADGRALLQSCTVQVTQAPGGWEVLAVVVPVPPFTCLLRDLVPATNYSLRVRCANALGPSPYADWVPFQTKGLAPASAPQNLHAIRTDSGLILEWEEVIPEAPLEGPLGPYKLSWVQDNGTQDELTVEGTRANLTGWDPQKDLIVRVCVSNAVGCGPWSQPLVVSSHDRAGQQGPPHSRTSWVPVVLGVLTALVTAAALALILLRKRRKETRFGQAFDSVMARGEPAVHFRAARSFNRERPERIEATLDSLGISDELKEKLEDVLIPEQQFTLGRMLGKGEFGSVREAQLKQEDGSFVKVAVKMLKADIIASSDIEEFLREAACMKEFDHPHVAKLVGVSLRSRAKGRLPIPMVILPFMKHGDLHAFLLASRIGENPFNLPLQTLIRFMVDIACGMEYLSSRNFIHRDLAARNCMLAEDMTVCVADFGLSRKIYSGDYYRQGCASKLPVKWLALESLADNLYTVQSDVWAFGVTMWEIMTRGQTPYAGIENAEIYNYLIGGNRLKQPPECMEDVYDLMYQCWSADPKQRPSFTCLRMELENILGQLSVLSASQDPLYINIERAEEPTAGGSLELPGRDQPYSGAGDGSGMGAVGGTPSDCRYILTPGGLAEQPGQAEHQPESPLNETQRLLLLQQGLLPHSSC
The following applies: at 1 µM.

Assay [2] has as its target Tyrosine-protein kinase Yes (Homo sapiens) (UniProt P07947). To be noted: at 0.1 µM.
For assay [3] the target is unchanged. The following applies: at 1 µM.
The target in assay [4] is T2, Tyrosine-protein kinase ZAP-70 (Homo sapiens) (UniProt P43403).
T2 sequence (whole entry): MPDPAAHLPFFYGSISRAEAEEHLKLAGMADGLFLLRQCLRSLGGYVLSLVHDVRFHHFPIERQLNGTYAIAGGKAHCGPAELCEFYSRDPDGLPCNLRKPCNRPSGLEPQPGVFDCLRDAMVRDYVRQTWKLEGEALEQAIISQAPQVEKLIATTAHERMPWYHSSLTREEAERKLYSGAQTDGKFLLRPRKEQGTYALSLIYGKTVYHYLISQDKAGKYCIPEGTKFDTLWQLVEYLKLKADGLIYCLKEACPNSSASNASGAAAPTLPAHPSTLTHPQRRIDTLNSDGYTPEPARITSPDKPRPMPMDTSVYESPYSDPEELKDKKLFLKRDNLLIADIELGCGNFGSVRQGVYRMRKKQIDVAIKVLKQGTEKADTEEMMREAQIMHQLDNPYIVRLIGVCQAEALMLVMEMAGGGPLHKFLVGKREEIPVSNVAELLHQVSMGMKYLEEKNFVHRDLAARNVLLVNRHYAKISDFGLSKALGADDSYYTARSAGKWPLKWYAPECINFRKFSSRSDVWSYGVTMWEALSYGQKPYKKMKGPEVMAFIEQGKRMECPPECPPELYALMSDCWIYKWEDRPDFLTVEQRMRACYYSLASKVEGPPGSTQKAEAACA
The following applies: at 0.1 µM.

In assay [5] the target is T2, Tyrosine-protein kinase ZAP-70 (Homo sapiens). To be noted: at 1 µM.
In assay [6] the target is Serine/threonine-protein kinase B-raf (Homo sapiens) (UniProt P15056). The following applies: at 0.1 µM.
Sequence of Serine/threonine-protein kinase B-raf (Homo sapiens) (P15056 whole entry): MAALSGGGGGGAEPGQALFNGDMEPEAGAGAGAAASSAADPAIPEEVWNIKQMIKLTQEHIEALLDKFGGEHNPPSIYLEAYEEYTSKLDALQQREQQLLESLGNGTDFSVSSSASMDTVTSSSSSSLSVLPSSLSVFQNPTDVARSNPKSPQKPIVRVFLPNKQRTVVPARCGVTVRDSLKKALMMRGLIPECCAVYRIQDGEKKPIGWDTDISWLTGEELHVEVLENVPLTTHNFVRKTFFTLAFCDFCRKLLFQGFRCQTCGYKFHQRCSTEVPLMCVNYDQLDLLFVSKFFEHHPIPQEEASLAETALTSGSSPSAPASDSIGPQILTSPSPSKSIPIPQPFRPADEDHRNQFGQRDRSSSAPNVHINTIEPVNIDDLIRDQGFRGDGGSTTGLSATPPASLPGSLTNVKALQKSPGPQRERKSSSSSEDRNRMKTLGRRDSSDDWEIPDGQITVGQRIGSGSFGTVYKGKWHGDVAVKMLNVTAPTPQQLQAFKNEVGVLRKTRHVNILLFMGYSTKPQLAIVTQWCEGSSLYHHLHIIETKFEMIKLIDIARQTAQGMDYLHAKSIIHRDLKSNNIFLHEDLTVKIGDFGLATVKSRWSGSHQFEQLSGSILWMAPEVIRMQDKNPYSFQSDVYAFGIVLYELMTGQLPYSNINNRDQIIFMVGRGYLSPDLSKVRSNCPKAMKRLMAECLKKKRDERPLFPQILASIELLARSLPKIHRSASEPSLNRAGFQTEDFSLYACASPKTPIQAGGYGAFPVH
Assay [7] shares this target. The following applies: at 1 µM.
In assay [8] the test system is Serine/threonine-protein kinase B-raf (Homo sapiens), P15056 [V600E]. To be noted: at 0.1 µM.
Sequence of Serine/threonine-protein kinase B-raf (Homo sapiens), P15056 [V600E] (P15056 whole entry V600E): as the sequence (P15056 whole entry) above, with V600E counted along it
For assay [9] the test system is unchanged. The following applies: at 1 µM.
For assay [10], the target named is RAF proto-oncogene serine/threonine-protein kinase (Homo sapiens) (UniProt P04049). The following applies: at 0.1 µM.
Sequence of RAF proto-oncogene serine/threonine-protein kinase (Homo sapiens) (P04049 whole entry): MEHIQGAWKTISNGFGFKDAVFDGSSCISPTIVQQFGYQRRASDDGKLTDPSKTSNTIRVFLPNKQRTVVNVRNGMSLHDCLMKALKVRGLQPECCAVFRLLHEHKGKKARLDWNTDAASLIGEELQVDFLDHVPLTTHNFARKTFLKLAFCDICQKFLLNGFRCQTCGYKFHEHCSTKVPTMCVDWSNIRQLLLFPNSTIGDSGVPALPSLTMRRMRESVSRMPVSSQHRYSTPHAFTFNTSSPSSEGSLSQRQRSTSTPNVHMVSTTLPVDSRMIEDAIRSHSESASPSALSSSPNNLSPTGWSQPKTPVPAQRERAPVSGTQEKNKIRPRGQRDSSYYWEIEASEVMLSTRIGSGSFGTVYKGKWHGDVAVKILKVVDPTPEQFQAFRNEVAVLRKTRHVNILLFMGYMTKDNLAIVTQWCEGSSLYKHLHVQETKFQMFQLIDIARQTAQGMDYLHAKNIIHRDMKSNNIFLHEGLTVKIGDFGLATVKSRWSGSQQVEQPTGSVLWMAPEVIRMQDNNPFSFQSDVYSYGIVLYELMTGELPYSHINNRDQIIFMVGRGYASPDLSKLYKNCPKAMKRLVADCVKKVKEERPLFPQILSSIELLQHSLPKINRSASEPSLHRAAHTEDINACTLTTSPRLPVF
The target is the same in assay [11]. The following applies: at 1 µM.
In assay [12] the target is T3, Interleukin-1 receptor-associated kinase 4 (Homo sapiens) (UniProt Q9NWZ3).
T3 sequence (whole entry): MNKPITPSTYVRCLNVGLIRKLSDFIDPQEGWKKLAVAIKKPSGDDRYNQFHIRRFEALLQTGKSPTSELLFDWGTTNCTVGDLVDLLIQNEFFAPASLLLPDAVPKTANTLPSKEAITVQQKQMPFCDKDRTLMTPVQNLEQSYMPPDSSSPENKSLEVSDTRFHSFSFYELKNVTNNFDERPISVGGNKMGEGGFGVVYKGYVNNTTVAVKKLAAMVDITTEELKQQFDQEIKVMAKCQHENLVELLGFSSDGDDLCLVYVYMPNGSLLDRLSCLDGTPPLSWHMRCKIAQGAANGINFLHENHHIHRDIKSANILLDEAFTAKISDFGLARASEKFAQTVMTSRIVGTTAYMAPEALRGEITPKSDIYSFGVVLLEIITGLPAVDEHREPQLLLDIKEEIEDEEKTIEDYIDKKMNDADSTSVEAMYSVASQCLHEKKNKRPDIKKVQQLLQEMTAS
The following applies: at 0.1 µM.

Assay [13] has as its target T3, Interleukin-1 receptor-associated kinase 4 (Homo sapiens). The following applies: at 1 µM.
The target of assay [14] is Leucine-rich repeat serine/threonine-protein kinase 2 (Homo sapiens) (UniProt Q5S007). The following applies: at 0.1 µM.
Sequence of Leucine-rich repeat serine/threonine-protein kinase 2 (Homo sapiens) (Q5S007 whole entry): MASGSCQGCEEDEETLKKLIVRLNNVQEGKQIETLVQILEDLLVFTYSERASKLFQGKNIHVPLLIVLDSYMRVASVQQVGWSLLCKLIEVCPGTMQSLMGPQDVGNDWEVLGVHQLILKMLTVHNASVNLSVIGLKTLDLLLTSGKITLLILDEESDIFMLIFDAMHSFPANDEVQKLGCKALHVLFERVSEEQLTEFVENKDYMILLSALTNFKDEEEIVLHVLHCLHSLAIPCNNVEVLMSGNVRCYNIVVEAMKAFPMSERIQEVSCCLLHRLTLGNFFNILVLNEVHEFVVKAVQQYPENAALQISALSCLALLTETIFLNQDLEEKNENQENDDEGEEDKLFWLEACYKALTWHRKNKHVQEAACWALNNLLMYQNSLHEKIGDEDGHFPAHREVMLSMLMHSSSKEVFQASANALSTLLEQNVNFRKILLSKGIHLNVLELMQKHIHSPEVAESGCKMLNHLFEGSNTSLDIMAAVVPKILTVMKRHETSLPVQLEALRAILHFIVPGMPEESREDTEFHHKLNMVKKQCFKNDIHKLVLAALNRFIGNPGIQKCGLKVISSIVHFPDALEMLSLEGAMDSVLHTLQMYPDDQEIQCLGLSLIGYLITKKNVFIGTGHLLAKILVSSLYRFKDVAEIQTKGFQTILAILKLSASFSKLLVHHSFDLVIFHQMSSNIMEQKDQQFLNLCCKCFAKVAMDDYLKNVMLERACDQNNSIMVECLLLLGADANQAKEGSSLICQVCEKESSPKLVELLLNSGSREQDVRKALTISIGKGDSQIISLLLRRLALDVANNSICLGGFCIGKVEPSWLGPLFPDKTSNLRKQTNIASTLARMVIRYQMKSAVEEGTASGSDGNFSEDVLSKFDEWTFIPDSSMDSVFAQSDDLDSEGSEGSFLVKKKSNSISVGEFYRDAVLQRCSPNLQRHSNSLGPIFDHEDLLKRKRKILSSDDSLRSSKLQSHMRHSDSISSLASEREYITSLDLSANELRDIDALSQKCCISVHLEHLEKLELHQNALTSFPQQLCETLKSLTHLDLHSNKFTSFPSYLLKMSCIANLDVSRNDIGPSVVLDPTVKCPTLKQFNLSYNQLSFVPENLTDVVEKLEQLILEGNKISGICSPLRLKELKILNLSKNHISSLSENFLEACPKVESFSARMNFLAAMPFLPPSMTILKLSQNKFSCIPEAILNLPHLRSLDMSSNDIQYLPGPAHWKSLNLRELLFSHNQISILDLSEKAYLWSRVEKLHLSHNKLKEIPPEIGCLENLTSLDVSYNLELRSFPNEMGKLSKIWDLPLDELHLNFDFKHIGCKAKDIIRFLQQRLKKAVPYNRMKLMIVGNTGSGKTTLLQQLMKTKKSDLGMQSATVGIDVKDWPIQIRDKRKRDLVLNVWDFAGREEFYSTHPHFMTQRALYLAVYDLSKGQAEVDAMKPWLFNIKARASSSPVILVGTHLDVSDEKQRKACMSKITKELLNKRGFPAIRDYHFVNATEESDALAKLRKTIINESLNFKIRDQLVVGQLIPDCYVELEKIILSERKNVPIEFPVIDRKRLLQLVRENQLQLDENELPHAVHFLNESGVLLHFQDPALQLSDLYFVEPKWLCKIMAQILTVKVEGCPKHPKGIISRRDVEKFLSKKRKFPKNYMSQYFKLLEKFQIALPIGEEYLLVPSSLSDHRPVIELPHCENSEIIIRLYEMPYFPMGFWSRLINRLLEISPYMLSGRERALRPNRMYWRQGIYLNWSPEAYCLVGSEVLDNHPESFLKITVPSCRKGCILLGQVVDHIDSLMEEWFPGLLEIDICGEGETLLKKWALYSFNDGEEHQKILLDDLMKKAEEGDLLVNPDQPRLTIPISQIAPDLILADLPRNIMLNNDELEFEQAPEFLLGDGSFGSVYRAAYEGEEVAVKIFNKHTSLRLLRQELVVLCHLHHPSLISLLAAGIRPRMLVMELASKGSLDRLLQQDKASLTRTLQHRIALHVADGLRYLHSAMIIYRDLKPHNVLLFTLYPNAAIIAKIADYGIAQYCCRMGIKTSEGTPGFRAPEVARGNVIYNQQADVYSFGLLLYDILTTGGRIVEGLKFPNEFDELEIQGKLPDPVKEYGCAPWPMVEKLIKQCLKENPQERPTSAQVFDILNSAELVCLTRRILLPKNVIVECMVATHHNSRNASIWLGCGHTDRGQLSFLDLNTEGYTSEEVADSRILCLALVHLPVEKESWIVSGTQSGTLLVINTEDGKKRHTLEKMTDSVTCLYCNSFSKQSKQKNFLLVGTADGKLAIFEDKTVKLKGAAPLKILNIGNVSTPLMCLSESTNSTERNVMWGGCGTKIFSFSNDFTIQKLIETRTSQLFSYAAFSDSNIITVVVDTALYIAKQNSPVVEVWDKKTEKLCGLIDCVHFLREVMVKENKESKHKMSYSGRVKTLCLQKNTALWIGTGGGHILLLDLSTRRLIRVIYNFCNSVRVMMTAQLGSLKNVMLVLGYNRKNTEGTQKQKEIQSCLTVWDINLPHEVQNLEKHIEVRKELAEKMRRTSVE
The target is the same in assay [15]. The following applies: at 1 µM.
Assay [16] has as its system Leucine-rich repeat serine/threonine-protein kinase 2 (Homo sapiens), Q5S007 [G2019S]. To be noted: at 0.1 µM.
Assay [17] has the same test system. The following applies: at 1 µM.

Sequence of Tyrosine-protein kinase Yes (Homo sapiens) (P07947 2-543 limits assumed): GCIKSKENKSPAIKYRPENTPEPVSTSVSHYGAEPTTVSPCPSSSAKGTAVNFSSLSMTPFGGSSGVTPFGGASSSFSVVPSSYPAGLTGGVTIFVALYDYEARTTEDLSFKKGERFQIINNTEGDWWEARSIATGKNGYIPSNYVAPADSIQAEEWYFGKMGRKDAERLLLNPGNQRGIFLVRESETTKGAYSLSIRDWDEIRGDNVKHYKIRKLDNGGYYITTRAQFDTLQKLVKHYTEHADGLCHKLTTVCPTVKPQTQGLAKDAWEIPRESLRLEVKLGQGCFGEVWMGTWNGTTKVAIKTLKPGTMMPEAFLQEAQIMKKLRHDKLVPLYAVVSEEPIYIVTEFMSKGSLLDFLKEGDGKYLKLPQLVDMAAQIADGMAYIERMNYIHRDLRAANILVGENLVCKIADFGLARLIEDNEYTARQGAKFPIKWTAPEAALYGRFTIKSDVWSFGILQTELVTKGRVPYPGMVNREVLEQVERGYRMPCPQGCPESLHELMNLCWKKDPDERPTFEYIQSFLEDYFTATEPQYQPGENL
Sequence of Leucine-rich repeat serine/threonine-protein kinase 2 (Homo sapiens), Q5S007 [G2019S] (Q5S007 whole entry G2019S): as the sequence (Q5S007 whole entry) above, with G2019S counted along it

As for `Fc1cccc(COc2ccc(Nc3ncnc4cc(-c5ccc[nH]5)sc34)cc2Cl)c1`, the inhibition (in general, the relative decrease from the control value, in per cent) in [1] is 3.81%; in [2], 2.17%; in assay [3], 9.41%; in assay [4], -0.46%; in assay [5] it was -0.93%; in assay [6] it was 3.64%. Besides, the inhibition in [7] turned out to be 2.48%; in assay [8] it was 3.55%; in [9], 2.69%; in [10], 5.88%; in assay [11], 1.43%; in assay [12], 7.16%. The inhibition is 1.69% in assay [13]; -4.42% in assay [14]; -3.46% in assay [15]; -1.54% in [16]; 0.39% in assay [17].
As for `O=C1NC(=O)C(c2ccc(Cl)cc2)=C1Nc1ccc(Cl)c(C(=O)O)c1`, the inhibition in assay [1] is -3.28%; in [2] it was -3.3%; in assay [3], 0.94%; in assay [4], -3.81%; in [5] it was -2.06%; in assay [6] it was -1.66%. The inhibition in [7] is -3.28%; in assay [8] it was -4%; in [9] it was -3.77%; in assay [10], -4.76%; in assay [12], -1.49%; in assay [13] it was -0.81%. Besides, the inhibition was -0.67% in [14], 0.65% in [15], 1.27% in assay [16] and 3.84% in [17].
With `CCn1c(-c2nonc2N)nc2c(C#CC(C)(C)O)nc(OC[C@@H](N)c3ccccc3)cc21`, the inhibition in assay [1] was 0.45%; in assay [2], 0.68%; in assay [3], 0.4%; in [4], -0.65%; in assay [5], -0.38%; in assay [6] it was -0.61%. The inhibition in assay [7] is 3.45%; in [8], -0.86%; in [9], 3.32%; in assay [10], -1.41%; in [11] it was 3.8%; in assay [12], -2.13%. Also, the inhibition in assay [13] is 0.37%; in assay [14], 2.04%; in assay [15] it was 8.46%; in assay [16] it was 2.34%; in [17] it was 19.7%.
Regarding `CS(=O)(=O)CCNCc1nc(-c2ccc3ncnc(Nc4ccc(F)c(Cl)c4)c3c2)cs1`, the inhibition in assay [1] was 3.05%; in assay [2], -0.53%; in [3] it was 9.54%; in assay [4], -0.36%; in assay [5], -0.71%; in assay [6], 1.66%. The inhibition in [7] was 3.47%; in [8], 1.41%; in [9], 3.88%; in assay [10] it was -0.76%; in [11], -0.82%; in [12], 0.41%. Also, the inhibition in assay [13] is 1.35%; in assay [14], 2.13%; in assay [15], 5.82%; in assay [16] it was 1.31%; in [17], 2.37%.
Take `COc1cc2ncn(-c3cc(O[C@@H](C)c4ccccc4Cl)c(C(N)=O)s3)c2cc1OC`: the inhibition amounted to 6% in assay [1]; 6.69% in assay [2]; 33.2% in [3]; 2.45% in assay [5]; 5.9% in [6]; 5.17% in assay [7]. The inhibition in [8] was 4.21%; in [9], 4.64%; in [10], -0.12%; in assay [11], 4.09%; in [12], 1.23%; in [13], 2.08%. The inhibition in assay [14] stood at 10.9%; in [15], 50%; in assay [16], 24%; in assay [17] it was 64%.
With `Cc1cc(O)cc(C)c1/C=C/c1cncc(-c2nn[nH]n2)c1`, the inhibition in [1] is 11.2%; in [2], 5.57%; in [3], 41.3%; in assay [4], -1.14%; in [6], 7.69%; in assay [7], 10.1%. The inhibition came out at 7.48% in assay [8]; 8.79% in [9]; 4.51% in assay [10]; 60.8% in assay [11]; 1.46% in assay [12]; 2.18% in assay [13]. In addition, the inhibition in assay [14] is 1.54%; in assay [15], 10.4%; in assay [16], 6.18%; in assay [17], 35.4%.
Turning to `CCc1cccc(NC(=O)Nc2ccc(Oc3ccc4nc(NC(=O)OC)[nH]c4c3)cc2)c1`, the inhibition in assay [1] was 21.4%; in assay [2], 0.83%; in [3] it was -1.93%; in [4], 0.4%; in assay [5], -1.32%; in assay [6] it was 9.12%. In addition, the inhibition is 12.2% in assay [7]; 9.23% in [8]; 13.8% in assay [9]; -5.43% in assay [10]; 4.58% in assay [11]; 0.53% in [12]. Moreover, the inhibition was found to be 1.04% in assay [13]; 9.23% in assay [14]; 8.78% in assay [15]; 5.51% in [16]; 8.2% in assay [17].
Consider `NS(=O)(=O)c1ccc(N/N=C2\C(=O)Nc3ccc(C(=O)NCCc4c[nH]cn4)cc32)cc1`, for which the inhibition is 21.7% in [1]; 2.67% in [2]; 11.8% in [3]; 1.45% in assay [4]; 5.13% in assay [5]; 7% in assay [6]. Besides, the inhibition in assay [7] was 16.5%; in [8], 6.04%; in [9] it was 15.9%; in assay [10], -2.7%; in [12] it was -1.81%; in assay [13] it was 2.08%. In addition, the inhibition stood at 10.3% in assay [14], 16.9% in [15], 15.3% in [16] and 50% in [17].
